In PubChem BioAssay:
Inconclusive results are not listed. The source made the active and inactive calls.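 Rule for the calls, unless noted: active = normalized viability below 100% at a tested concentration; inactive = the rest.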

What was measured:
[1] = viability loss in pontine glioma line – cell-based, SU-DIPG-XVII, MIPE5.0, CellTiter-Glo, qHTS, dose response (AID 1347060; cut-off not given, nearly all actives have AC50 up to about 26 µM;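 note: cells exposed to compound for 48 hours before viability readout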); details: CellTiter-Glo ATP luminescence
[2] = viability loss in pontine glioma line – cell-based, SU-DIPG-XIII, MIPE4.0, CellTiter-Glo, qHTS, dose response (AID 1347061; cut-off not given, nearly all actives have AC50 up to about 37 µM;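 note: cells exposed to compound for 48 hours before readout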); details: CellTiter-Glo ATP luminescence
[3] = viability loss in pontine glioma line – cell-based, JHH-DIPG-1, MIPE4.0, CellTiter-Glo, qHTS, dose response (AID 1347062; cut-off not given, nearly all actives have AC50 up to about 27 µM;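 note: cells exposed to compound for two days before readout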); details: JHH-DIPG-1 viability, CellTiter-Glo ATP luminescence
[4] = viability loss in pontine glioma line – cell-based, SU-DIPG-IV, MIPE4.0, CellTiter-Glo, qHTS, dose response (AID 1347063; cut-off not given, nearly all actives have AC50 up to about 30 µM;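 note: compound exposure lasted 48 hours before the viability readout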); details: CellTiter-Glo ATP luminescence
[5] = viability loss in pontine glioma line – cell-based, SU-DIPG-XIII, MIPE5.0, CellTiter-Glo, qHTS, dose response (AID 1347064; cut-off not given, nearly all actives have AC50 up to about 23 µM;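 note: cells exposed to compound for 48 hours before the viability read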); details: CellTiter-Glo ATP luminescence
[6] = viability loss in pontine glioma line – cell-based, SU-DIPG-XXV, MIPE5.0, CellTiter-Glo, qHTS, dose response (AID 1347065; cut-off not given, nearly all actives have AC50 up to about 26 µM;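 note: cells exposed to compound for 48 hours before ATP readout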); details: CellTiter-Glo ATP luminescence
[7] = growth inhibition of DIPG cells – cell-based, MIPE4.0 library, CellTiter-Glo luminescence, qHTS (AID 1347066; cut-off not given, nearly all actives have AC50 up to about 30 µM;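 note: cells exposed to compound for 48 hours before readout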); details: SU-DIPG-VI viability, CellTiter-Glo ATP luminescence
[8] = JHH-DIPG-1 glioma cell viability, MIPE5.0 library, CellTiter-Glo luminescence, qHTS (AID 1347067; cut-off not given, nearly all actives have AC50 up to about 26 µM;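 note: cells exposed to compound for 48 hours before readout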); details: JHH-DIPG-1 glioma viability, CellTiter-Glo ATP luminescence
[9] = growth inhibition of DIPG cells – cell-based, MIPE5.0 library, qHTS (AID 1347068; cut-off not given, nearly all actives have IC50 up to about 30 µM;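 note: cells exposed to compound for 48 hours before viability readout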); details: SU-DIPG-XXV viability
[10] = viability loss with induced miR-34 in A549 – imaging, A549 dox-inducible miR-34, nuclei and caspase counts, primary screen (AID 1347080;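 active = compounds whose cell count with miR-34 switched on is under 0.7 times the count with it off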); details: A549 miR-34 inducible, Hoechst nuclei count, 48 h
[11] = MELAS cybrid and Rieske KO viability enhancers – cell-based, MELAS cybrids, Rieske KO mouse fibroblasts, CellTiter-Glo, primary screen (AID 1508586;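 active = mean z-score across replicates of 1.96 or higher in either the MELAS or the Rieske mutant cell line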;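 note: z relative to plate mean and SD of compound and empty wells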); details: low glucose
[12] = compounds altering HSF1 focus formation in cells – imaging, Selleck Cancer Library (AID 1347162; in the data active = plate-normalised HSF1 focus index below about 0.46); details: human cells, HSF1 nuclear foci imaging, at 10 µM; SSMD: measured here: HSF1 foci SSMD mean; cell count: measured here: cell number; plate-normalised HSF1 focus index: stronger effect = lower value
[13] = drug combination growth inhibition, ovarian cancer – cell-based, oncology-focused library, rucaparib conditional, profiling panel (AID 1508598); details: patient-derived ovarian cancer cells, CellTiter-Glo viability, 144 h, stronger effect = lower value
[14] = growth inhibition, single agent or in combination, cell-based, chromothripsis tumors, cisplatin or BGB combos (AID 1671449; in the data active = inhibition above about 80%;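 note: cells exposed for 96 hours; 0% = vehicle DMSO and 100% = killing by high DMSO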); details: LFS_MB_P medulloblastoma cells
[15] = growth inhibition, single agent and combos, cell-based, chromothripsis tumors, cisplatin or BGB combos (AID 1671450; in the data active = inhibition above about 80%;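 note: cells exposed to compound for four days; 0% = vehicle DMSO and 100% = cell killing by high DMSO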); details: HDN33 neuroblastoma cells, stronger effect = higher value
[16] = growth inhibition, single agents and combos, ICB984, cell-based, cisplatin or BGB combos, synergistic combos for chromothripsis tumors (AID 1671451; call rule not given here;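 note: cells exposed for 96 hours before readout; 0% = vehicle DMSO and 100% = killing by high DMSO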); details: ICB984 medulloblastoma cells, drug combinations, stronger effect = higher value
[17] = growth inhibition, single agents and combos, HTB85, cell-based, BGB or cisplatin IC20 combos, synergistic combos for chromothripsis tumors (AID 1671453; in the data active = inhibition above about 80%;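 note: cells exposed for 96 hours before readout; 0% = vehicle DMSO and 100% = high DMSO killing control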); details: HTB85 osteosarcoma cells, drug combinations, stronger effect = higher value
[18] = growth inhibition, MDA-MB-436, cell-based, BGB or cisplatin combos, synergistic combos for chromothripsis tumors (AID 1671458; call rule not given here;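 note: cells exposed for 96 hours; 0% = vehicle DMSO and 100% = killing by high DMSO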); details: MDA-MB-436 breast carcinoma growth inhibition, drug combinations, stronger effect = higher value
[19] = BT084 cell growth, single and combined drugs, ICGC_MB145, cisplatin and BGB IC40 combos (AID 1671461; in the data active = inhibition above about 80%;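 note: cells exposed to drugs for 96 hours; 0% = vehicle DMSO and 100% = high DMSO full killing control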); details: BT084 medulloblastoma cells, drug combinations, stronger effect = higher value
[20] = RCMB18 cell growth, single agent and combined, cisplatin and BGB IC40 combos (AID 1671462; in the data active = inhibition above about 80%;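 note: cells exposed to compound for four days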); details: RCMB18 medulloblastoma cells, stronger effect = higher value
[21] = stronger effect = lower value, cell number ratio, induced over uninduced
[22] = measured here: relative caspase fold change +Dox/-Dox
[23] = measured here: total cells with miR-34 induction, stronger effect = lower value
[24] = measured here: total cells without miR-34 induction
[25] = MELAS cybrid survival, CellTiter-Glo 48 h, stronger effect = higher value
[26] = Rieske KO mouse fibroblast survival, CellTiter-Glo 72 h

COc1ccc(-c2ccc3ncc4c(c3c2)n(-c2ccc(N3CCNCC3)c(C(F)(F)F)c2)c(=O)n4C)cn1
AC50 [1]: 105 nM (active) | AC50 [2]: 46.9 nM (active) | AC50 [3]: 66.2 nM (active) | AC50 [4]: 18.7 nM (active) | AC50 [5]: 118 nM (active) | AC50 [6]: 52.5 nM (active) | AC50 [7]: 187 nM (active) | AC50 [8]: 235 nM (active) | IC50 [9]: 590 nM (active) | fold change [10, 21]: 0.93 (inactive) | fold change [10, 22]: 1.48 | cell count [10, 23]: 603 | cell count [10, 24]: 648 | z-score [11, 25]: 0.639 (inactive) | z-score [11, 26]: -3.7

CC(=O)Nc1nc(C)c(-c2ccc(Cl)c(S(=O)(=O)NCCO)c2)s1
AC50 [1]: 10500 nM (active) | AC50 [2]: 7430 nM (active) | AC50 [3]: 13200 nM (active) | AC50 [4]: 2090 nM (active) | AC50 [5]: 14800 nM (active) | AC50 [6]: 6610 nM (active) | AC50 [7]: 2640 nM (active) | AC50 [8]: 16600 nM (active) | IC50 [9]: 16600 nM (active) | fold change [10, 21]: 1.06 (inactive) | fold change [10, 22]: 0.869 | cell count [10, 23]: 3490 | cell count [10, 24]: 3300 | SSMD [12]: 2.06 | cell count [12]: 7480 | plate-normalised HSF1 focus index [12]: 1.13 (inactive) | z-score [11, 25]: -0.084 (inactive) | z-score [11, 26]: 1.03 | viability ([13]; at 0.000305 µM, OCI-C5x cells, with rucaparib 10 µM, 100% = cells with rucaparib alone): 113% (inactive) | viability ([13]; at 0.000305 µM, OCI-C5x cells, without rucaparib): 119% (inactive) | viability ([13]; at 0.000305 µM, OCI-P5x cells, with rucaparib 20 µM, 100% = cells with rucaparib alone): 110% (inactive) | viability ([13]; at 0.000305 µM, OCI-P5x cells, without rucaparib): 117% (inactive) | viability ([13]; at 0.00122 µM, OCI-C5x cells, with rucaparib 10 µM, 100% = cells with rucaparib alone): 102% (inactive) | viability ([13]; at 0.00122 µM, OCI-C5x cells, without rucaparib): 126% (inactive) | viability ([13]; at 0.00122 µM, OCI-P5x cells, with rucaparib 20 µM, 100% = cells with rucaparib alone): 85.2% (active) | viability ([13]; at 0.00122 µM, OCI-P5x cells, without rucaparib): 107% (inactive) | viability ([13]; at 0.00488 µM, OCI-C5x cells, with rucaparib 10 µM, 100% = cells with rucaparib alone): 109% (inactive) | viability ([13]; at 0.00488 µM, OCI-C5x cells, without rucaparib): 123% (inactive) | viability ([13]; at 0.00488 µM, OCI-P5x cells, with rucaparib 20 µM, 100% = cells with rucaparib alone): 92.4% (active) | viability ([13]; at 0.00488 µM, OCI-P5x cells, without rucaparib): 112% (inactive) | viability ([13]; at 0.0195 µM, OCI-C5x cells, with rucaparib 10 µM, 100% = cells with rucaparib alone): 103% (inactive) | viability ([13]; at 0.0195 µM, OCI-C5x cells, without rucaparib): 120% (inactive) | viability ([13]; at 0.0195 µM, OCI-P5x cells, with rucaparib 20 µM, 100% = cells with rucaparib alone): 99.1% (active) | viability ([13]; at 0.0195 µM, OCI-P5x cells, without rucaparib): 115% (inactive) | viability ([13]; at 0.0781 µM, OCI-C5x cells, with rucaparib 10 µM, 100% = cells with rucaparib alone): 90.4% (active) | viability ([13]; at 0.0781 µM, OCI-C5x cells, without rucaparib): 125% (inactive) | viability ([13]; at 0.0781 µM, OCI-P5x cells, with rucaparib 20 µM, 100% = cells with rucaparib alone): 89.5% (active) | viability ([13]; at 0.0781 µM, OCI-P5x cells, without rucaparib): 107% (inactive) | viability ([13]; at 0.313 µM, OCI-C5x cells, with rucaparib 10 µM, 100% = cells with rucaparib alone): 93.3% (active) | viability ([13]; at 0.313 µM, OCI-C5x cells, without rucaparib): 116% (inactive) | viability ([13]; at 0.313 µM, OCI-P5x cells, with rucaparib 20 µM, 100% = cells with rucaparib alone): 88.3% (active) | viability ([13]; at 0.313 µM, OCI-P5x cells, without rucaparib): 108% (inactive) | viability ([13]; at 1.25 µM, OCI-C5x cells, with rucaparib 10 µM, 100% = cells with rucaparib alone): 95.9% (active) | viability ([13]; at 1.25 µM, OCI-C5x cells, without rucaparib): 122% (inactive) | viability ([13]; at 1.25 µM, OCI-P5x cells, with rucaparib 20 µM, 100% = cells with rucaparib alone): 92.7% (active) | viability ([13]; at 1.25 µM, OCI-P5x cells, without rucaparib): 110% (inactive) | viability ([13]; at 5 µM, OCI-C5x cells, with rucaparib 10 µM, 100% = cells with rucaparib alone): 94.4% (active) | viability ([13]; at 5 µM, OCI-C5x cells, without rucaparib): 132% (inactive) | viability ([13]; at 5 µM, OCI-P5x cells, with rucaparib 20 µM, 100% = cells with rucaparib alone): 39.1% (active) | viability ([13]; at 5 µM, OCI-P5x cells, without rucaparib): 60.5% (active) | inhibition ([14]; at 0.5 µM, stronger effect = higher value): -45.2% (inactive) | inhibition ([14]; measured here: combination with BGB IC20, at 0.005 µM): -29.7% | inhibition ([14]; measured here: combination with BGB IC40, at 0.005 µM): -42% | inhibition ([14]; measured here: combination with BGB IC40, at 0.05 µM): -7.74% | inhibition ([14]; measured here: combination with cisplatin, at 0.5 µM, stronger effect = higher value): -52.3% | inhibition ([14]; measured here: combination with cisplatin, at 5 µM, stronger effect = higher value): 23.5% | inhibition ([15]; BGB combo, at 5 µM): 18.5% | inhibition ([15]; at 0.5 µM): 22.6% (inactive) | inhibition ([15]; cisplatin combo, at 5 µM): 37% | inhibition ([15]; measured here: with BGB IC20 combination, at 0.5 µM): 13.7% | inhibition ([15]; measured here: with cisplatin IC20 combination, at 0.5 µM): 24.2% | inhibition ([15]; single agent, at 5 µM): 45% | inhibition ([16]; BGB IC20 combo, at 0.005 µM): -5.45% | inhibition ([16]; BGB IC40 combo, at 0.005 µM): 3.46% | inhibition ([16]; BGB IC40 combo, at 0.05 µM): 30.7% | inhibition ([16]; at 0.5 µM): -2.76% (inactive) | inhibition ([16]; cisplatin combo, at 0.05 µM): 27.3% | inhibition ([16]; cisplatin combo, at 0.5 µM): -19.5% | inhibition ([16]; cisplatin combo, at 5 µM): 2.87% | inhibition ([16]; measured here: 5 uM single agent, at 5 µM): 5.64% | inhibition ([17]; at 0.5 µM): 10.5% (inactive) | inhibition ([17]; measured here: with BGB IC20, at 0.5 µM): 11.8% | inhibition ([17]; measured here: with BGB IC20, at 5 µM): 42.2% | inhibition ([17]; measured here: with cisplatin IC20, at 0.5 µM): 8.49% | inhibition ([17]; measured here: with cisplatin IC20, at 5 µM): 30.2% | inhibition ([17]; single agent, at 5 µM): 46.6% | inhibition ([18]; at 0.5 µM): 1.41% (inactive) | inhibition ([18]; measured here: BGB combination, at 0.5 µM): -2.21% | inhibition ([18]; measured here: BGB combination, at 5 µM): -3.92% | inhibition ([18]; measured here: cisplatin combination, at 0.5 µM): -6.73% | inhibition ([18]; measured here: cisplatin combination, at 5 µM): -16.3% | inhibition ([19]; at 0.5 µM): 10.3% (inactive) | inhibition ([19]; cisplatin combination, at 0.5 µM): 14.9% | inhibition ([19]; cisplatin combination, at 5 µM): -88.1% | inhibition ([19]; measured here: BGB IC40 combination 0.05 uM, at 0.05 µM): 3% | inhibition ([19]; single agent, at 5 µM): 29.8% | inhibition ([20]; at 0.5 µM): 9.76% (inactive) | inhibition ([20]; cisplatin combo, at 5 µM): 16.5% | inhibition ([20]; measured here: BGB IC40 combination, at 0.05 µM): -25% | inhibition ([20]; measured here: combination with cisplatin, at 0.5 µM): 0.78% | inhibition ([20]; single agent, at 5 µM): 15.1%
